Reference: the supplement of paper PMC4466140

Columns and labels:
Assay in all cases: SPOT peptide array binding signal intensity (averaged, normalized) (arbitrary units (background-subtracted, floor 0; scale differs between SH3 domains)); higher = stronger binding of the SH3 domain to the peptide
CaNbp2 = target: CaNbp2
In short: (§1)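 GST-fused SH3 domains, from four yeast species, were produced in E. coli BL21(DE3) and captured on glutathione Sepharose. Membranes of cellulose carrying synthetic 15-mer peptides, in which cysteines had been replaced by serines, were exposed to each domain at 10 μg/ml overnight at 4°C in TBS-based blocking buffer. After anti-GST antibody, an HRP anti-mouse secondary and luminol, spots were imaged and quantified using Genespotter. Binding signal is normalized and background-subtracted spot intensity, averaged over replicates, in arbitrary units that differ between domains.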

CaRvs167 = target: CaRvs167
In short: as §1

CaRvs167-3 = target: CaRvs167-3
In short: as §1

CaSho1 = target: CaSho1
In short: as §1

CaSla1-D1-D2 = target: CaSla1-D1-D2
In short: as §1

CaSla1-D3 = target: CaSla1-D3
In short: as §1

ScAbp1 = target: ScAbp1
In short: as §1

ScBbc1 = target: ScBbc1
In short: as §1

ScBem1-D1 = target: ScBem1-D1
In short: as §1

ScBzz1-D1 = target: ScBzz1-D1
In short: as §1

ScBzz1-D2 = target: ScBzz1-D2
In short: as §1

ScCyk3 = target: ScCyk3
In short: as §1

ScFus1 = target: ScFus1
In short: as §1

ScHof1 = target: ScHof1
In short: as §1

ScHse1 = target: ScHse1
In short: as §1

ScLsb1 = target: ScLsb1
In short: as §1

ScLsb2 = target: ScLsb2
In short: as §1

ScLsb3 = target: ScLsb3
In short: as §1

ScLsb4 = target: ScLsb4
In short: as §1

ScMyo3 = target: ScMyo3
In short: as §1

ScMyo5 = target: ScMyo5
In short: as §1

ScNbp2 = target: ScNbp2
In short: as §1

ScPex13 = target: ScPex13
In short: as §1

ScRvs167 = target: ScRvs167
In short: as §1

ScSho1 = target: ScSho1
In short: as §1

ScSla1-D1-D2 = target: ScSla1-D1-D2
In short: as §1

ScSla1-D3 = target: ScSla1-D3
In short: as §1

SpAbp1-D1 = target: SpAbp1-D1
In short: as §1

SpBbc1 = target: SpBbc1
In short: as §1

SpBzz1-D1 = target: SpBzz1-D1
In short: as §1

SpBzz1-D2 = target: SpBzz1-D2
In short: as §1

SpCyk3 = target: SpCyk3
In short: as §1

SpHof1 = target: SpHof1
In short: as §1

SpHof1-2 = target: SpHof1-2
In short: as §1

SpHof1-3 = target: SpHof1-3
In short: as §1

SpHse1 = target: SpHse1
In short: as §1

SpLsb1 = target: SpLsb1
In short: as §1

SpLsb4 = target: SpLsb4
In short: as §1

SpMyo1 = target: SpMyo1
In short: as §1

SpNbp2 = target: SpNbp2
In short: as §1

SpPex13 = target: SpPex13
In short: as §1

SpRvs167 = target: SpRvs167
In short: as §1

SpSla1-D1-D2 = target: SpSla1-D1-D2
In short: as §1

SpSla1-D3 = target: SpSla1-D3
In short: as §1

AgAbp1 = target: AgAbp1
In short: as §1

AgBbc1 = target: AgBbc1
In short: as §1

AgBem1-D1 = target: AgBem1-D1
In short: as §1

AgBzz1-D1 = target: AgBzz1-D1
In short: as §1

AgBzz1-D2 = target: AgBzz1-D2
In short: as §1

AgCyk3 = target: AgCyk3
In short: as §1

AgFus1 = target: AgFus1
In short: as §1

AgHof1 = target: AgHof1
In short: as §1

AgHse1 = target: AgHse1
In short: as §1

AgLsb1 = target: AgLsb1
In short: as §1

AgLsb4 = target: AgLsb4
In short: as §1

AgMyo5 = target: AgMyo5
In short: as §1

AgNbp2 = target: AgNbp2
In short: as §1

AgRvs167 = target: AgRvs167
In short: as §1

AgSho1 = target: AgSho1
In short: as §1

AgSla1-D1-D2 = target: AgSla1-D1-D2
In short: as §1

AgSla1-D3 = target: AgSla1-D3
In short: as §1

CaAbp1-D1 = target: CaAbp1-D1
In short: as §1

CaAbp1-D2 = target: CaAbp1-D2
In short: as §1

CaBbc1 = target: CaBbc1
In short: as §1

CaBem1-D1 = target: CaBem1-D1
In short: as §1

CaBzz1-D1 = target: CaBzz1-D1
In short: as §1

CaBzz1-D2 = target: CaBzz1-D2
In short: as §1

CaCyk3 = target: CaCyk3
In short: as §1

CaFus1 = target: CaFus1
In short: as §1

CaHof1 = target: CaHof1
In short: as §1

CaHse1 = target: CaHse1
In short: as §1

CaLsb1 = target: CaLsb1
In short: as §1

CaLsb4 = target: CaLsb4
In short: as §1

CaMyo5 = target: CaMyo5
In short: as §1

## RPKRRAPPPVPKKPS
CaNbp2
  SPOT peptide array binding signal intensity: 3680
CaRvs167
  SPOT peptide array binding signal intensity: 127
CaRvs167-3
  SPOT peptide array binding signal intensity: 170
CaSho1
  SPOT peptide array binding signal intensity: 236
CaSla1-D1-D2
  SPOT peptide array binding signal intensity: 3850
CaSla1-D3
  SPOT peptide array binding signal intensity: 920
ScAbp1
  SPOT peptide array binding signal intensity: 3840
ScBbc1
  SPOT peptide array binding signal intensity: 835
ScBem1-D1
  SPOT peptide array binding signal intensity: 69
ScBzz1-D1
  SPOT peptide array binding signal intensity: 1610
ScBzz1-D2
  SPOT peptide array binding signal intensity: 75.5
ScCyk3
  SPOT peptide array binding signal intensity: 17.5
ScFus1
  SPOT peptide array binding signal intensity: 42.5
ScHof1
  SPOT peptide array binding signal intensity: 0.5
ScHse1
  SPOT peptide array binding signal intensity: 432
ScLsb1
  SPOT peptide array binding signal intensity: 819
ScLsb2
  SPOT peptide array binding signal intensity: 796
ScLsb3
  SPOT peptide array binding signal intensity: 3720
ScLsb4
  SPOT peptide array binding signal intensity: 95
ScMyo3
  SPOT peptide array binding signal intensity: 705
ScMyo5
  SPOT peptide array binding signal intensity: 471
ScNbp2
  SPOT peptide array binding signal intensity: 5640
ScPex13
  SPOT peptide array binding signal intensity: 482
ScRvs167
  SPOT peptide array binding signal intensity: 1640
ScSho1
  SPOT peptide array binding signal intensity: 2030
ScSla1-D1-D2
  SPOT peptide array binding signal intensity: 3510
ScSla1-D3
  SPOT peptide array binding signal intensity: 896
SpAbp1-D1
  SPOT peptide array binding signal intensity: 3020
SpBbc1
  SPOT peptide array binding signal intensity: 115
SpBzz1-D1
  SPOT peptide array binding signal intensity: 1740
SpBzz1-D2
  SPOT peptide array binding signal intensity: 713
SpCyk3
  SPOT peptide array binding signal intensity: 4
SpHof1
  SPOT peptide array binding signal intensity: 374
SpHof1-2
  SPOT peptide array binding signal intensity: 43.2
SpHof1-3
  SPOT peptide array binding signal intensity: 972
SpHse1
  SPOT peptide array binding signal intensity: 221
SpLsb1
  SPOT peptide array binding signal intensity: 1830
SpLsb4
  SPOT peptide array binding signal intensity: 925
SpMyo1
  SPOT peptide array binding signal intensity: 687
SpNbp2
  SPOT peptide array binding signal intensity: 173
SpPex13
  SPOT peptide array binding signal intensity: 220
SpRvs167
  SPOT peptide array binding signal intensity: 1300
SpSla1-D1-D2
  SPOT peptide array binding signal intensity: 1490
SpSla1-D3
  SPOT peptide array binding signal intensity: 2

## RMVRRRPLRVQFSAR
AgAbp1
  SPOT peptide array binding signal intensity: 341
AgBbc1
  SPOT peptide array binding signal intensity: 152
AgBem1-D1
  SPOT peptide array binding signal intensity: 477
AgBzz1-D1
  SPOT peptide array binding signal intensity: 102
AgBzz1-D2
  SPOT peptide array binding signal intensity: 93.5
AgCyk3
  SPOT peptide array binding signal intensity: 3
AgFus1
  SPOT peptide array binding signal intensity: 2500
AgHof1
  SPOT peptide array binding signal intensity: 44.8
AgHse1
  SPOT peptide array binding signal intensity: 1410
AgLsb1
  SPOT peptide array binding signal intensity: 16.5
AgLsb4
  SPOT peptide array binding signal intensity: 606
AgMyo5
  SPOT peptide array binding signal intensity: 2.5
AgNbp2
  SPOT peptide array binding signal intensity: 1110
AgRvs167
  SPOT peptide array binding signal intensity: 10.8
AgSho1
  SPOT peptide array binding signal intensity: 634
AgSla1-D1-D2
  SPOT peptide array binding signal intensity: 284
AgSla1-D3
  SPOT peptide array binding signal intensity: 28.2
CaAbp1-D1
  SPOT peptide array binding signal intensity: 820
CaAbp1-D2
  SPOT peptide array binding signal intensity: 810
CaBbc1
  SPOT peptide array binding signal intensity: 247
CaBem1-D1
  SPOT peptide array binding signal intensity: 495
CaBzz1-D1
  SPOT peptide array binding signal intensity: 202
CaBzz1-D2
  SPOT peptide array binding signal intensity: 245
CaCyk3
  SPOT peptide array binding signal intensity: 104
CaFus1
  SPOT peptide array binding signal intensity: 3490
CaHof1
  SPOT peptide array binding signal intensity: 2.5
CaHse1
  SPOT peptide array binding signal intensity: 464
CaLsb1
  SPOT peptide array binding signal intensity: 12.5
CaLsb4
  SPOT peptide array binding signal intensity: 1050
CaMyo5
  SPOT peptide array binding signal intensity: 58
CaNbp2
  SPOT peptide array binding signal intensity: 1470
CaRvs167
  SPOT peptide array binding signal intensity: 190
CaRvs167-3
  SPOT peptide array binding signal intensity: 216
CaSho1
  SPOT peptide array binding signal intensity: 1620
CaSla1-D1-D2
  SPOT peptide array binding signal intensity: 590
CaSla1-D3
  SPOT peptide array binding signal intensity: 700
ScAbp1
  SPOT peptide array binding signal intensity: 188
ScBbc1
  SPOT peptide array binding signal intensity: 90.2
ScBem1-D1
  SPOT peptide array binding signal intensity: 142
ScBzz1-D1
  SPOT peptide array binding signal intensity: 39.5
ScBzz1-D2
  SPOT peptide array binding signal intensity: 238
ScCyk3
  SPOT peptide array binding signal intensity: 81.5
ScFus1
  SPOT peptide array binding signal intensity: 1530
ScHof1
  SPOT peptide array binding signal intensity: 12
ScHse1
  SPOT peptide array binding signal intensity: 2920
ScLsb1
  SPOT peptide array binding signal intensity: 23.2
ScLsb2
  SPOT peptide array binding signal intensity: 14
ScLsb3
  SPOT peptide array binding signal intensity: 1400
ScLsb4
  SPOT peptide array binding signal intensity: 364
ScMyo3
  SPOT peptide array binding signal intensity: 16
ScMyo5
  SPOT peptide array binding signal intensity: 2
ScNbp2
  SPOT peptide array binding signal intensity: 1660
ScPex13
  SPOT peptide array binding signal intensity: 40
ScRvs167
  SPOT peptide array binding signal intensity: 164
ScSho1
  SPOT peptide array binding signal intensity: 1900
ScSla1-D1-D2
  SPOT peptide array binding signal intensity: 1030
ScSla1-D3
  SPOT peptide array binding signal intensity: 217
SpAbp1-D1
  SPOT peptide array binding signal intensity: 558
SpBbc1
  SPOT peptide array binding signal intensity: 38.8
SpBzz1-D1
  SPOT peptide array binding signal intensity: 224
SpBzz1-D2
  SPOT peptide array binding signal intensity: 30.5
SpCyk3
  SPOT peptide array binding signal intensity: 7
SpHof1
  SPOT peptide array binding signal intensity: 556
SpHof1-2
  SPOT peptide array binding signal intensity: 29.5
SpHof1-3
  SPOT peptide array binding signal intensity: 862
SpHse1
  SPOT peptide array binding signal intensity: 874
SpLsb1
  SPOT peptide array binding signal intensity: 21
SpLsb4
  SPOT peptide array binding signal intensity: 1330
SpMyo1
  SPOT peptide array binding signal intensity: 46.2
SpNbp2
  SPOT peptide array binding signal intensity: 1850
SpPex13
  SPOT peptide array binding signal intensity: 320
SpRvs167
  SPOT peptide array binding signal intensity: 66.2
SpSla1-D1-D2
  SPOT peptide array binding signal intensity: 15
SpSla1-D3
  SPOT peptide array binding signal intensity: 81
